These results are taken from PubChem BioAssay AID624494 (National Center for Advancing Translational Sciences (NCATS), 2012).

Calls of active or inactive are those of the source.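 Rule for the calls: active = D2 binding constant Ki of 1000 nM or lower when displacing the radioligand; inactive = the rest.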

Chain of D(2) dopamine receptor (Homo sapiens) (P14416 whole entry, looked up): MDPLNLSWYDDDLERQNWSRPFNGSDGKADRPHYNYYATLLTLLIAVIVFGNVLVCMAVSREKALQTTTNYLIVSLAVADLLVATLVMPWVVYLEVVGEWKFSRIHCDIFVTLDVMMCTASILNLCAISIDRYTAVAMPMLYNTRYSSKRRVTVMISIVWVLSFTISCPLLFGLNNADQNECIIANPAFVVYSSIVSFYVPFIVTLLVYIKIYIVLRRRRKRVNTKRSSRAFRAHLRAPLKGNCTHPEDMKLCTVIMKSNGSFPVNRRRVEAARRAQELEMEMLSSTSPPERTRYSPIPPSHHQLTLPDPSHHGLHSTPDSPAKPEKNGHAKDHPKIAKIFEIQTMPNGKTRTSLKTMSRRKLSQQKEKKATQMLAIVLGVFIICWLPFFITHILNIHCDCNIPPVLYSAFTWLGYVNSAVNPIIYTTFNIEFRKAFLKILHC

The assay concerns the target D(2) dopamine receptor (Homo sapiens) (UniProt P14416). Briefly: HTS Assay for Allosteric Antagonists of the Human D2 Dopamine Receptor: SAR in D2 Binding Assay. Particulars: D2 radioligand binding, methylspiperone displacement. From the text: Dopamine receptors (DARs) are involved in the etiology and/or therapy of a number of neuropsychiatric and endocrine disorders. For instance, all receptor-based antiparkinsonian drugs work via stimulating the D2 DAR subtype whereas all FDA-approved antipsychotic agents are antagonists of this receptor. […] There are three different types of allosteric modulators that we are seeking, two of which will stimulate or augment receptor signaling, allosteric agonists and potentiators, while the third, allosteric antagonists, will attenuate receptor signaling. The present primary screening assay measures compound antagonism after an EC80 addition of dopamine by tracking calcium flux in a […], inducible Hek293 Trex D2 cell line. This assay measures activity of the leads in the D2 radioligand binding assay. NIH Chemical Genomics Center [NCGC] NIH Molecular Libraries Probe Centers Network [MLPCN] MLPCN Grant: NS0676421 Assay Submitter (PI): David Sibley
Radioligand displacement assay will be done to determine if the lead compounds are allosteric or orthosteric in nature, for interaction with the D2 receptor. Compounds will be evaluated for their ability to displace binding of methylspiperone.
`CN1C(=O)c2ccccc2[S@](=O)c2ccc(C(=O)NCCc3cccs3)cc21`: the Ki (commonly a measure of affinity in units of concentration, obtained from inhibition or displacement) is 100 nM (active).
